Screening results deposited in PubChem by The Scripps Research Institute Molecular Screening Center.
Only some compounds are listed: those with a hit (about 0.84% of all), similar ones and a draw of the others.
SRC3 TRFRET art – TR-FRET artefact, counter-screen to PPARgamma/SRC-3 agonist assay. PPARgamma/SRC-3 format; stronger effect = higher value. TR-FRET ratio at 8 µM. 99,000 tested, 0.39% active. AID 1048; in the data active = TR-FRET ratio above about 2000
PPARg SRC-3 ag – promotes SRC-3 coactivator recruitment by human PPARgamma; P37231; biochemical PPARgamma/SRC-3 coactivator recruitment assay; activation, % at 8 µM; 200,000 tested, 0.26% active; AID 731; in the data active = activation above about 23%
PPARg SRC1 recr – PPARgamma-driven SRC-1 recruitment agonism. AID 631. activation, % at 8 µM. 200,000 tested, 0.41% active. P37231. PPARgamma-SRC-1 coactivator recruitment biochemical assay; in the data active = activation above about 19%
SRC1 TRFRET art – counter-screen for PPARgamma SRC-1 recruitment agonists: TR-FRET artefact | TR-FRET detection artefact counter-screen, emission ratio; stronger effect = higher value | TR-FRET ratio at 8 µM | 99,000 tested, 0.34% active | AID 1051; in the data active = TR-FRET ratio above about 2300
PPARg SRC-2 ag – agonists of SRC-2 recruitment by human PPARgamma; AID 1032; PPARgamma LBD-SRC-2 recruitment, biochemical; activation, % at 8 µM; P37231; 200,000 tested, 0.34% active
TR-FRET SRC-2 ct – counter-screen for PPARgamma SRC-2 recruitment agonists: TR-FRET artefact. stronger effect = higher value. 200,000 tested, 0.4% active. TR-FRET ratio at 8 µM. AID 1049; in the data active = TR-FRET ratio above about 2000
PPARg SRC2 ag – confirmation of agonists of SRC-2 recruitment by human PPARgamma. AID 1297. biochemical SRC-2 recruitment by PPARgamma. shares compounds with PPARg SRC-3 ag. 790 tested, 52% active. activation, % at 8 µM
PPARg SRC1 ag – human PPARgamma SRC-1 recruitment agonism, confirmation; shares compounds with PPARg SRC-3 ag; PPARgamma–SRC-1 coactivator recruitment biochemical assay; activation, % at 8 µM; 790 tested, 43% active; AID 1300; in the data active = activation above about 20%
PPARg SRC3 conf – confirmation of agonists of SRC-3 recruitment by human PPARgamma. shares compounds with PPARg SRC-3 ag. biochemical PPARgamma-SRC-3 coactivator recruitment, agonist mode. 790 tested, 29% active. activation, % at 8 µM; in the data active = activation above about 24%
Target sequence (P37231 whole entry, looked up): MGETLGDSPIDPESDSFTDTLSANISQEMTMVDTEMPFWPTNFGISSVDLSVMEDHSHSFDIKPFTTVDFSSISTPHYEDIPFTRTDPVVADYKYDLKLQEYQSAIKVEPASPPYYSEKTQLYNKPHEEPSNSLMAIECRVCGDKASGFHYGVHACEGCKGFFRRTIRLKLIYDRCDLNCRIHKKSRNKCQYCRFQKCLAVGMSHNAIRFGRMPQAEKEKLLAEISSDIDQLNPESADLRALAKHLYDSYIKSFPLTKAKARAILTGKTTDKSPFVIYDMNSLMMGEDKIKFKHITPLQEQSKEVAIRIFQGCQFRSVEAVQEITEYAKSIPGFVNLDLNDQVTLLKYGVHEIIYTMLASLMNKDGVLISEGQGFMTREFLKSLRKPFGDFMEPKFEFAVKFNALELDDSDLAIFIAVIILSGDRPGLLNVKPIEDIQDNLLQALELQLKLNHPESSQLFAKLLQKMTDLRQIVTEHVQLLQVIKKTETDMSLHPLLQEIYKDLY
Target sequence (Q9Y6Q9 whole entry, looked up): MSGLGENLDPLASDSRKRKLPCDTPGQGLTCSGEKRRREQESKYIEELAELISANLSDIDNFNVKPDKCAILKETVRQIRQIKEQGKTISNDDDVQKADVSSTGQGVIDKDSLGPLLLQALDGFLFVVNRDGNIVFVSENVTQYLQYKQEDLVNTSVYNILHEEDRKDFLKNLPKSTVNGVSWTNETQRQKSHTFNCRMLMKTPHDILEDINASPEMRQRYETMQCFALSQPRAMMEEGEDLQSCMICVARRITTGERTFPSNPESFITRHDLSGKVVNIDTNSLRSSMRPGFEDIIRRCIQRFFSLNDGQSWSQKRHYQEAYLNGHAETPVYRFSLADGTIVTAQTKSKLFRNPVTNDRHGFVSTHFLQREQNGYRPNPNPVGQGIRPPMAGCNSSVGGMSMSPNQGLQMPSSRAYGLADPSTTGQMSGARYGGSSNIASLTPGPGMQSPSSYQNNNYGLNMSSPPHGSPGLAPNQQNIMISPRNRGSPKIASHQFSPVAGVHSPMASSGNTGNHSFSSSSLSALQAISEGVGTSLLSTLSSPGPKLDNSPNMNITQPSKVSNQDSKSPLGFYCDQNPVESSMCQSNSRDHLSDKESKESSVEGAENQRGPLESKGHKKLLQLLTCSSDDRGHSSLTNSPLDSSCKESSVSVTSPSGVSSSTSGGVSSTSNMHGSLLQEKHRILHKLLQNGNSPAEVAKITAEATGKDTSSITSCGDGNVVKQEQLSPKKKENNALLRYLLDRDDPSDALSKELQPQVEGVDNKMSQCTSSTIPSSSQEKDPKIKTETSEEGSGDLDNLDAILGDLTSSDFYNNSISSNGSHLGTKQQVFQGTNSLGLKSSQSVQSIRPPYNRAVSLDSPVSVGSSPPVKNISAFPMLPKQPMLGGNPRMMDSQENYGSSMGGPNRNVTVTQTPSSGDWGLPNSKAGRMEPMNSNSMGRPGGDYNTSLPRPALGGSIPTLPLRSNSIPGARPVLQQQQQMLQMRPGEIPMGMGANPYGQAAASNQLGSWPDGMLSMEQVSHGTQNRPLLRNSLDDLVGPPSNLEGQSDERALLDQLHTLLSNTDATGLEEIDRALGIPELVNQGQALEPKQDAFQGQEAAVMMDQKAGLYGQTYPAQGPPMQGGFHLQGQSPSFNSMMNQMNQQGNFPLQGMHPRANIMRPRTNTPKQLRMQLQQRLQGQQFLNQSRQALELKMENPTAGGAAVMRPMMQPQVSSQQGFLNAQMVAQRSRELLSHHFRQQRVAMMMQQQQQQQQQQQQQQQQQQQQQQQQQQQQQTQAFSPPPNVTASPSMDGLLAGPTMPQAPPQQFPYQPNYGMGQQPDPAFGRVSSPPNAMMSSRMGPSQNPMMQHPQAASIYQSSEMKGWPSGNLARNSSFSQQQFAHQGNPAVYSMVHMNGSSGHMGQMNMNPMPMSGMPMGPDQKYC
Large screens that a line does not name were inactive (follow-up assays come after a bar, where shown). Cut-off read from the data, not from the text of the source, unless noted: active = activation above about 22%; inactive = the rest.

O=C(N/N=C/c1ccc[nH]1)c1ccc([N+](=O)[O-])cc1	none
Cc1ccc(N2C(=O)N(CC(=O)C(C)(C)C)c3ccccc3S2(=O)=O)cc1	none
CC(C)c1nnc(N2C(=O)C(O)=C(C(=O)c3cccs3)C2c2ccccc2)s1 (stereo not drawn)	SRC3 TRFRET art 2283, PPARg SRC1 recr 38, SRC1 TRFRET art 2598, PPARg SRC-2 ag 31, TR-FRET SRC-2 ct 2400 | PPARg SRC2 ag inactive | PPARg SRC1 ag inactive | PPARg SRC3 conf inactive
O=C(COc1ccc2ccccc2c1)NCCNC(=O)COc1ccc2ccccc2c1	PPARg SRC-3 ag 46.9, PPARg SRC1 recr 38.1, PPARg SRC-2 ag 39.1, TR-FRET SRC-2 ct 2532 (no result: SRC3 TRFRET art, SRC1 TRFRET art) | PPARg SRC2 ag 52.5 | PPARg SRC1 ag 47.8 | PPARg SRC3 conf 34.3
Cc1cc(C2C(C#N)=C(N)SC(N)=C2C#N)c(C)s1	PPARg SRC-2 ag 25 (no result: SRC3 TRFRET art, SRC1 TRFRET art) | PPARg SRC2 ag inactive | PPARg SRC1 ag inactive | PPARg SRC3 conf inactive
CC1(C(=O)NC2CCCCCCC2)CC1(Cl)Cl (stereo not drawn)	none (no result: SRC3 TRFRET art, SRC1 TRFRET art)
Fc1ccc(Br)cc1C1C=C(c2ccc(Br)s2)Nc2ncnn21 (stereo not drawn)	SRC3 TRFRET art 3060, PPARg SRC-3 ag 31.9, PPARg SRC1 recr 46.3, SRC1 TRFRET art 3232, PPARg SRC-2 ag 51.1, TR-FRET SRC-2 ct 2711 | PPARg SRC2 ag 53.8 | PPARg SRC1 ag 35.2 | PPARg SRC3 conf 38.7
CCn1cc(-c2cc(C(F)(F)F)n3nc(C(=O)O)cc3n2)c(C)n1	none (no result: SRC3 TRFRET art, SRC1 TRFRET art)
Brc1cc(Br)c2nc(-c3ccc(N4CCOCC4)cc3)ccc2c1	PPARg SRC-3 ag 35, PPARg SRC1 recr 25, PPARg SRC-2 ag 22, TR-FRET SRC-2 ct 2276 (no result: SRC3 TRFRET art, SRC1 TRFRET art) | PPARg SRC2 ag 24 | PPARg SRC1 ag inactive | PPARg SRC3 conf inactive
Cc1ccc(C(=O)C2=C(O)C(=O)N(CCCn3ccnc3)C2c2ccc(OC(C)C)cc2)o1 (stereo not drawn)	PPARg SRC-3 ag 26, PPARg SRC-2 ag 28, TR-FRET SRC-2 ct 2124 (no result: SRC3 TRFRET art, SRC1 TRFRET art) | PPARg SRC2 ag inactive | PPARg SRC1 ag inactive | PPARg SRC3 conf inactive
CN(C)c1ccc(NC(=O)Oc2ccccc2)cc1	PPARg SRC-3 ag 91.4, PPARg SRC-2 ag 58.4, TR-FRET SRC-2 ct 2246 (no result: SRC3 TRFRET art, SRC1 TRFRET art) | PPARg SRC2 ag inactive | PPARg SRC1 ag inactive | PPARg SRC3 conf inactive
CCSc1nnc(-c2ccccc2SC)o1	PPARg SRC1 recr 20, SRC1 TRFRET art 2385, TR-FRET SRC-2 ct 2020 | PPARg SRC2 ag 27 | PPARg SRC1 ag 20 | PPARg SRC3 conf inactive
COc1ccc(-c2nc(-c3cccs3)c(-c3cccs3)[nH]2)cc1O	PPARg SRC-3 ag 90, PPARg SRC1 recr 63, PPARg SRC-2 ag 89, TR-FRET SRC-2 ct 3397 (no result: SRC3 TRFRET art, SRC1 TRFRET art) | PPARg SRC2 ag 56 | PPARg SRC1 ag 44 | PPARg SRC3 conf 40
COc1ccc(C2=NN(C(=O)CSc3ncccn3)C(c3ccc(OC)cc3)C2)cc1 (stereo not drawn)	none
CC(=O)c1ccccc1OC(=O)CCN1C(=O)c2ccccc2C1=O	none
Oc1ccc(-c2n[nH]c(=S)n2Cc2ccco2)cc1	none (no result: SRC3 TRFRET art, SRC1 TRFRET art)
CN1CCC/C1=C/C=C1\SC(=S)NC1=O	PPARg SRC-2 ag 24 | PPARg SRC2 ag inactive | PPARg SRC1 ag inactive | PPARg SRC3 conf inactive
CCc1cc2cc(C(=O)Nc3ccc(F)cc3)sc2s1	PPARg SRC-2 ag 39, TR-FRET SRC-2 ct 2237 (no result: SRC3 TRFRET art, SRC1 TRFRET art) | PPARg SRC2 ag 25 | PPARg SRC1 ag inactive | PPARg SRC3 conf inactive
N#CC(c1nc2ccccc2nc1N1CCCC1)S(=O)(=O)c1cccs1 (stereo not drawn)	none (no result: SRC3 TRFRET art, SRC1 TRFRET art)
N#CC1=C(N)OC2=C(CC/C2=C\c2ccc(F)cc2)C1c1ccc(F)cc1 (stereo not drawn)	none
COC(=O)c1ccccc1NC(=O)C(C)c1ccc([N+](=O)[O-])cc1 (stereo not drawn)	none
Oc1cc2ccccc2cc1-c1n[nH]c(=S)n1Cc1ccco1	PPARg SRC1 recr 22 | PPARg SRC2 ag inactive | PPARg SRC1 ag inactive | PPARg SRC3 conf inactive
CC(=O)c1cccc(N(C(=O)Cn2nnc3ccccc32)C(C(=O)NCC2CCCO2)c2ccc(N3CCOCC3)cc2)c1 (stereo not drawn)	none
Cc1ccc(Oc2ccc(OCC(=O)NC(CC(C)C)C(=O)O)cc2)cc1 (stereo not drawn)	none
CCC(C(=O)Nc1nnc(-c2ccco2)s1)c1ccccc1 (stereo not drawn)	PPARg SRC-3 ag 27, PPARg SRC1 recr 26 (no result: SRC3 TRFRET art, SRC1 TRFRET art) | PPARg SRC2 ag 27 | PPARg SRC1 ag 21 | PPARg SRC3 conf inactive
COc1ccc(S(=O)(=O)NCC2CCC(C(=O)N3CCC4(CC3)OCCO4)CC2)cc1 (stereo not drawn)	none (no result: SRC3 TRFRET art, SRC1 TRFRET art)
